# According to PubChem BioAssay (Tox21):
# Inconclusive results are not listed. A call without a number means that no potency is given here. Calls of active or inactive are those of the source. Unless noted, the call rests on the fitted dose curve.
# Molecular target: Estrogen receptor (Homo sapiens) (UniProt P03372)
# Assay: qHTS assay to identify small molecule agonists of the estrogen receptor alpha (ER-alpha) signaling pathway (AID 743075);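 further: HEK293 GripTite cells with ER-alpha and UAS-driven beta-lactamase reporter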
# Conditions: HEK293 ER-alpha-UAS-bla, beta-lactamase FRET ratio, 18 h; series mostly up to 70.1 µM
# Sequence of Estrogen receptor (Homo sapiens) (P03372 whole entry, looked up): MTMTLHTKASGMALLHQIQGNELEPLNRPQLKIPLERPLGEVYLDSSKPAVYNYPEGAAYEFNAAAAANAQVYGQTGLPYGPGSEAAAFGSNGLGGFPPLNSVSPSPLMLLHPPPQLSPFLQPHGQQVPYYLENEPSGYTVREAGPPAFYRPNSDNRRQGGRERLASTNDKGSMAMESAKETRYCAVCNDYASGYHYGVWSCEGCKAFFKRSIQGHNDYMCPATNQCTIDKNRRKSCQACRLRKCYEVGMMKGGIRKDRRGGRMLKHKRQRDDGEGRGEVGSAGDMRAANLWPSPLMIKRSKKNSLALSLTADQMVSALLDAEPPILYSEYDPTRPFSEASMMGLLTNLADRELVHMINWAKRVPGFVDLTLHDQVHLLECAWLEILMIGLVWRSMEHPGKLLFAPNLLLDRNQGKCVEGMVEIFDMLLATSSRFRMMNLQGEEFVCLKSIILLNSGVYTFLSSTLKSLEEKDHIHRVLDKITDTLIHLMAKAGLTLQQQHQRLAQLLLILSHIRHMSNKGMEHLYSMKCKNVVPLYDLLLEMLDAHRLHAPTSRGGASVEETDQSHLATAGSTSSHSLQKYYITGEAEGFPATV
row,SMILES,Potency
1,CCCN(CC)C(CC)C(=O)Nc1c(C)cccc1C (stereo not drawn),inactive
2,O=c1[nH]cnc2[nH]cc(CN3CCCCC3)c12,inactive
3,C[C@]12C=CC(=O)C=C1CC[C@@H]1[C@@H]2[C@@H](O)C[C@@]2(C)[C@H]1CC[C@]2(O)C(=O)COC(=O)CCC(=O)O,inactive
4,CNC[C@@H]1CC[C@@H](N)[C@@H](O[C@H]2[C@H](O)[C@@H](O[C@H]3OC[C@](C)(O)[C@H](NC)[C@H]3O)[C@H](N)C[C@@H]2N)O1,inactive
5,C=C1CC2C3CCC4=CC(=O)C=C[C@]4(C)[C@@]3(F)[C@@H](O)C[C@]2(C)[C@@]1(O)C(=O)COC(C)=O (stereo partly drawn),inactive
6,O=C(NOC[C@H](O)CO)c1ccc(F)c(F)c1Nc1ccc(I)cc1F,inactive
7,NCCC(=O)[N-][C@@H](Cc1cnc[nH]1)C(=O)O.[Zn],inactive
8,OCC(O)COc1ccc(Cl)cc1 (stereo not drawn),inactive
9,C[C@H]1C[C@H]2[C@@H]3CCC4=CC(=O)C=C[C@]4(C)[C@@]3(F)[C@@H](O)C[C@]2(C)[C@@]1(O)C(=O)CCl,inactive
10,CCN(CC)c1ccc(N=Nc2ccc(S(=O)(=O)N(C)C)cc2)c(S(=O)(=O)NCC[n+]2ccccc2)c1,inactive
11,Cc1c(O)cc2c(c1C)O[C@](C)(CCC[C@H](C)CCC[C@H](C)CCCC(C)C)CC2,inactive
12,c1ccc2c(CCC3CCNCC3)c[nH]c2c1,inactive
13,CC(=O)OCC(=O)[C@@]1(O)[C@H](C)C[C@H]2[C@@H]3C[C@H](F)C4=CC(=O)C=C[C@]4(C)[C@H]3[C@@H](O)C[C@@]21C,inactive
14,CC(=O)N[C@@H](CC(=O)N[C@@H](CCC(=O)O)C(=O)O)C(=O)O,inactive
15,C=C1c2c(Cl)ccc(O)c2C(O)=C2C(=O)[C@]3(O)C(O)=C(C(N)=O)C(=O)[C@@H](N(C)C)[C@@H]3[C@@H](O)[C@H]12,inactive
16,CCCCCCCCCCCCCCCC(=O)OC[C@@H](COP(=O)([O-])OCC[N+](C)(C)C)OC(=O)CCCCCCCCCCCCCCC,inactive
17,C[N+](C)(CCCCCC[N+](C)(C)C1c2ccccc2-c2ccccc21)C1c2ccccc2-c2ccccc21,inactive
18,Cc1cc(Nc2ccccc2C(=O)O)ccc1Cl,inactive
19,CCCCCCCCCCCCCCCCCC(=O)OCCO,inactive
20,CO[C@H]1[C@@H](O)[C@H](N)[C@@H](O[C@H]2O[C@H]([C@H](C)N)CC[C@H]2N)[C@H](O)[C@@H]1N(C)C(=O)CN,inactive
21,O=C[C@H](O)[C@@H](O)[C@H](O[C@H]1O[C@H](CO)[C@@H](O[C@H]2O[C@H](CO)[C@@H](O)[C@H](O)[C@H]2O)[C@H](O)[C@H]1O)[C@H](O)CO,inactive
22,CC(=O)OC[C@H]1O[C@@H](O[C@H]2[C@H](O)[C@@H](OC(=O)c3ccccc3C(=O)O)[C@H](O)O[C@@H]2COC(C)=O)[C@H](O)[C@@H](OC(=O)c2ccccc2C(=O)O)[C@@H]1O,inactive
23,CN=C(NC)NCc1ccccc1,inactive
24,CC1(C)S[C@@H]2[C@H](NC(=O)C(C(=O)Oc3ccc4c(c3)CCC4)c3ccccc3)C(=O)N2[C@H]1C(=O)O (stereo partly drawn),inactive
25,CS(=O)(=O)NC(=O)CCC/C=C\C[C@H]1C(=O)C[C@@H](O)[C@@H]1/C=C/[C@H](O)COc1ccccc1,inactive
26,COc1cc(S(C)=O)ccc1-c1nc2ncccc2[nH]1 (stereo not drawn),inactive

# Molecular target: Estrogen receptor (Homo sapiens) (UniProt P03372)
# Assay: qHTS assay to identify small molecule agonists of the estrogen receptor alpha (ER-alpha) signaling pathway using the BG1 cell line (AID 743079; active means well fitted activation curve with a large enough effect in the repeat runs; further: nearly all actives have a fitted effect of over 20% in size; further: potency means the concentration at half of the fitted maximal effect)
# Conditions: BG1Luc4E2 cells, ERE-luciferase agonist, 22 h; activation: at 70.3 µM (top of the series)
row,SMILES,Potency
1,CCCN(CC)C(CC)C(=O)Nc1c(C)cccc1C (stereo not drawn),inactive
2,O=c1[nH]cnc2[nH]cc(CN3CCCCC3)c12,inactive
3,CNC[C@@H]1CC[C@@H](N)[C@@H](O[C@H]2[C@H](O)[C@@H](O[C@H]3OC[C@](C)(O)[C@H](NC)[C@H]3O)[C@H](N)C[C@@H]2N)O1,inactive
4,O=C(NOC[C@H](O)CO)c1ccc(F)c(F)c1Nc1ccc(I)cc1F,inactive
5,NCCC(=O)[N-][C@@H](Cc1cnc[nH]1)C(=O)O.[Zn],inactive
6,OCC(O)COc1ccc(Cl)cc1 (stereo not drawn),inactive
7,C[C@H]1C[C@H]2[C@@H]3CCC4=CC(=O)C=C[C@]4(C)[C@@]3(F)[C@@H](O)C[C@]2(C)[C@@]1(O)C(=O)CCl,inactive
8,Cc1c(O)cc2c(c1C)O[C@](C)(CCC[C@H](C)CCC[C@H](C)CCCC(C)C)CC2,inactive
9,c1ccc2c(CCC3CCNCC3)c[nH]c2c1,inactive
10,Cc1ccccc1CNc1ncnc2c1ncn2[C@@H]1O[C@H](CO)[C@@H](O)[C@H]1O,inactive
11,CC(=O)OCC(=O)[C@@]1(O)[C@H](C)C[C@H]2[C@@H]3C[C@H](F)C4=CC(=O)C=C[C@]4(C)[C@H]3[C@@H](O)C[C@@]21C,inactive
12,CC(C)(C)CC(=O)OCC(=O)[C@@]12OC(C)(C)O[C@@H]1C[C@H]1[C@@H]3CCC4=CC(=O)C=C[C@]4(C)[C@@]3(F)[C@@H](O)C[C@@]12C,inactive
13,CC(=O)N[C@@H](CC(=O)N[C@@H](CCC(=O)O)C(=O)O)C(=O)O,inactive
14,C=C1c2c(Cl)ccc(O)c2C(O)=C2C(=O)[C@]3(O)C(O)=C(C(N)=O)C(=O)[C@@H](N(C)C)[C@@H]3[C@@H](O)[C@H]12,inactive
15,CCCCCCCCCCCCCCCC(=O)OC[C@@H](COP(=O)([O-])OCC[N+](C)(C)C)OC(=O)CCCCCCCCCCCCCCC,29.8 µM (active)
16,C[N+](C)(CCCCCC[N+](C)(C)C1c2ccccc2-c2ccccc21)C1c2ccccc2-c2ccccc21,inactive
17,CCCCCCCCCCCCCCCCCC(=O)OCCO,9.44 µM (active)
18,CO[C@H]1[C@@H](O)[C@H](N)[C@@H](O[C@H]2O[C@H]([C@H](C)N)CC[C@H]2N)[C@H](O)[C@@H]1N(C)C(=O)CN,33.5 µM (active)
19,O=C[C@H](O)[C@@H](O)[C@H](O[C@H]1O[C@H](CO)[C@@H](O[C@H]2O[C@H](CO)[C@@H](O)[C@H](O)[C@H]2O)[C@H](O)[C@H]1O)[C@H](O)CO,26.6 µM (active)
20,CC(=O)OC[C@H]1O[C@@H](O[C@H]2[C@H](O)[C@@H](OC(=O)c3ccccc3C(=O)O)[C@H](O)O[C@@H]2COC(C)=O)[C@H](O)[C@@H](OC(=O)c2ccccc2C(=O)O)[C@@H]1O,inactive
21,CS(=O)(=O)NC(=O)CCC/C=C\C[C@H]1C(=O)C[C@@H](O)[C@@H]1/C=C/[C@H](O)COc1ccccc1,inactive
22,COc1cc(S(C)=O)ccc1-c1nc2ncccc2[nH]1 (stereo not drawn),inactive
